From PubChem BioAssay AID1159580 (chemical genetic matrix, 2015)
In all, about 5,500 compounds went through this assay and about 2,000 (36%) were called active. About 18% were inconclusive and are not listed. Cut-off read from the data, not from the text of the source: active = normalized growth mostly below about 0.91 (no sharp cut-off); inconclusive = no clear call, values can overlap the other calls; inactive = mostly above about 0.92. Some of the results follow.

Test: chemical genetic growth profiling, strain panel (AID 1159580);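 note: tested at 20 µM; growth read once vehicle control cultures reached saturation at 30 °C; 1 = growth at the plate median or of vehicle wells; lower values mean less growth of the strain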
Conditions: growth OD

Measured: normalized growth

CS(=O)(=O)c1ccc(C2=C(c3ccccc3)C(=O)OC2)cc1
inactive: S. cerevisiae deletion strains, locus YJR066W, strain TOR1, stronger effect = lower value 0.97 | S. cerevisiae deletion strains, locus YJR075W, strain HOC1, stronger effect = lower value 0.992 | S. cerevisiae deletion strains, locus YKL009W, strain mrt4, stronger effect = lower value 0.949 | S. cerevisiae deletion strains, locus YKL068W, stronger effect = lower value 0.983 | S. cerevisiae deletion strains, locus YKL085W, strain MDH1 (second series), stronger effect = lower value 0.979 | S. cerevisiae deletion strains, locus YKL085W, strain MDH1, stronger effect = lower value 0.979 | S. cerevisiae deletion strains, locus YKL160W, strain elf1, stronger effect = lower value 0.988 | S. cerevisiae deletion strains, locus YKL190W, strain CNB1, stronger effect = lower value 0.98 | S. cerevisiae deletion strains, locus YKR001C, strain vps1, stronger effect = lower value 0.987 | S. cerevisiae deletion strains, locus YKR026C, strain gcn3, stronger effect = lower value 0.983 | S. cerevisiae deletion strains, locus YKR091W, strain srl3, stronger effect = lower value 0.961 | S. cerevisiae deletion strains, locus YLL001W, strain dnm1, stronger effect = lower value 0.999 | S. cerevisiae deletion strains, locus YLL026W, stronger effect = lower value 0.985 | S. cerevisiae deletion strains, locus YLL041C, strain sdh2, stronger effect = lower value 0.994 | S. cerevisiae deletion strains, locus YLR027C, strain aat2, stronger effect = lower value 0.978 | S. cerevisiae deletion strains, locus YLR039C, strain RIC1, stronger effect = lower value 0.951 | S. cerevisiae deletion strains, locus YLR058C, strain SHM2, stronger effect = lower value 1 | S. cerevisiae deletion strains, locus YLR102C, strain apc9, stronger effect = lower value 0.992 | S. cerevisiae deletion strains, locus YLR113W, strain HOG1, stronger effect = lower value 1.01 | S. cerevisiae deletion strains, locus YLR221C, strain rsa3, stronger effect = lower value 0.974 | S. cerevisiae deletion strains, locus YLR258W, strain gsy2, stronger effect = lower value 0.988 | S. cerevisiae deletion strains, locus YLR262C, strain YPT6 (second series), stronger effect = lower value 0.96 | S. cerevisiae deletion strains, locus YLR262C, strain YPT6, stronger effect = lower value 0.965 | S. cerevisiae deletion strains, locus YLR268W, strain sec22, stronger effect = lower value 0.971 | S. cerevisiae deletion strains, locus YLR320W, strain mms22, stronger effect = lower value 0.991 | S. cerevisiae deletion strains, locus YLR330W, strain CHS5, stronger effect = lower value 0.986 | S. cerevisiae deletion strains, locus YLR342W, strain FKS1 (second series), stronger effect = lower value 1.01 | S. cerevisiae deletion strains, locus YLR342W, strain FKS1, stronger effect = lower value 0.966 | S. cerevisiae deletion strains, locus YLR357W, strain rsc2, stronger effect = lower value 0.955 | S. cerevisiae deletion strains, locus YLR370C, strain arc18, stronger effect = lower value 0.971 | S. cerevisiae deletion strains, locus YLR371W, strain rom2, stronger effect = lower value 0.981 | S. cerevisiae deletion strains, locus YLR384C, strain iki3, stronger effect = lower value 0.992 | S. cerevisiae deletion strains, locus YLR418C, strain cdc73, stronger effect = lower value 0.987 | S. cerevisiae deletion strains, locus YML016C, strain PPZ1, stronger effect = lower value 1 | S. cerevisiae deletion strains, locus YML032C, strain rad52, stronger effect = lower value 0.97 | S. cerevisiae deletion strains, locus YML120C, strain ndi1, stronger effect = lower value 0.959 | S. cerevisiae deletion strains, locus YML124C, strain tub3, stronger effect = lower value 0.989 | S. cerevisiae deletion strains, locus YMR058W, strain fet3, stronger effect = lower value 0.978 | S. cerevisiae deletion strains, locus YMR078C, strain ctf18, stronger effect = lower value 0.985 | S. cerevisiae deletion strains, locus YMR125W, strain sto1, stronger effect = lower value 0.961 | S. cerevisiae deletion strains, locus YMR129W, stronger effect = lower value 0.988 | S. cerevisiae deletion strains, locus YMR205C, strain PFK2, stronger effect = lower value 0.986 | S. cerevisiae deletion strains, locus YMR223W, strain ubp8, stronger effect = lower value 0.982 | S. cerevisiae deletion strains, locus YMR231W, strain pep5, stronger effect = lower value 0.992 | S. cerevisiae deletion strains, locus YMR263W, strain SAP30, stronger effect = lower value 0.958 | S. cerevisiae deletion strains, locus YMR307W, strain GAS1, stronger effect = lower value 0.998 | S. cerevisiae deletion strains, locus YNL067W, strain RPL9B, stronger effect = lower value 0.953 | S. cerevisiae deletion strains, locus YNL071W, strain lat1, stronger effect = lower value 0.979 | S. cerevisiae deletion strains, locus YNL128W, strain TEP1, stronger effect = lower value 0.985 | S. cerevisiae deletion strains, locus YNL153C, strain GIM3, stronger effect = lower value 0.994 | S. cerevisiae deletion strains, locus YNL183C, strain NPR1, stronger effect = lower value 0.984 | S. cerevisiae deletion strains, locus YNL209W, strain ssb2, stronger effect = lower value 0.951 | S. cerevisiae deletion strains, locus YNL233W, strain BNI4, stronger effect = lower value 0.992 | S. cerevisiae deletion strains, locus YNL248C, strain rpa49, stronger effect = lower value 0.965 | S. cerevisiae deletion strains, locus YNL250W, strain rad50, stronger effect = lower value 0.995 | S. cerevisiae deletion strains, locus YNL271C, strain bni1, stronger effect = lower value 0.971 | S. cerevisiae deletion strains, locus YNL298W, strain CLA4, stronger effect = lower value 0.99 | S. cerevisiae deletion strains, locus YNL307C, strain MCK1, stronger effect = lower value 0.986 | S. cerevisiae deletion strains, locus YNL322C, strain KRE1 (second series), stronger effect = lower value 0.97 | S. cerevisiae deletion strains, locus YNL322C, strain KRE1, stronger effect = lower value 0.994 | S. cerevisiae deletion strains, locus YNR049C, strain mso1, stronger effect = lower value 0.964 | S. cerevisiae deletion strains, locus YNR052C, strain pop2, stronger effect = lower value 0.975 | S. cerevisiae deletion strains, locus YOL006C, strain TOP1, stronger effect = lower value 0.91 | S. cerevisiae deletion strains, locus YOL012C, strain htz1 1.22 | S. cerevisiae deletion strains, locus YOL147C, strain pex11, stronger effect = lower value 0.995 | S. cerevisiae deletion strains, locus YOR001W, strain rrp6, stronger effect = lower value 0.979 | S. cerevisiae deletion strains, locus YOR061W, strain CKA2, stronger effect = lower value 1 | S. cerevisiae deletion strains, locus YOR069W, strain VPS5, stronger effect = lower value 1 | S. cerevisiae deletion strains, locus YOR070C, strain gyp1, stronger effect = lower value 0.977 | S. cerevisiae deletion strains, locus YOR080W, strain dia2, stronger effect = lower value 0.962 | S. cerevisiae deletion strains, locus YOR083W, strain WHI5, stronger effect = lower value 0.975 | S. cerevisiae deletion strains, locus YOR106W, strain vam3, stronger effect = lower value 0.968 | S. cerevisiae deletion strains, locus YOR136W, strain idh2, stronger effect = lower value 0.992 | S. cerevisiae deletion strains, locus YOR144C, strain elg1, stronger effect = lower value 0.975 | S. cerevisiae deletion strains, locus YOR184W, strain ser1, stronger effect = lower value 0.975 | S. cerevisiae deletion strains, locus YOR231W, strain MKK1, stronger effect = lower value 1.03 | S. cerevisiae deletion strains, locus YOR265W, strain rbl2, stronger effect = lower value 0.973 | S. cerevisiae deletion strains, locus YOR270C, strain vph1, stronger effect = lower value 0.933 | S. cerevisiae deletion strains, locus YOR290C, strain snf2, stronger effect = lower value 0.972 | S. cerevisiae deletion strains, locus YOR316C, strain cot1, stronger effect = lower value 0.987 | S. cerevisiae deletion strains, locus YPL051W, strain arl3, stronger effect = lower value 0.986 | S. cerevisiae deletion strains, locus YPL055C, strain LGE1, stronger effect = lower value 0.957 | S. cerevisiae deletion strains, locus YPL078C, strain atp4, stronger effect = lower value 0.986 | S. cerevisiae deletion strains, locus YPL106C, strain sse1, stronger effect = lower value 0.942 | S. cerevisiae deletion strains, locus YPL240C, strain hsp82, stronger effect = lower value 0.969 | S. cerevisiae deletion strains, locus YPL241C, strain CIN2, stronger effect = lower value 0.994 | S. cerevisiae deletion strains, locus YPL256C, strain CLN2, stronger effect = lower value 1.06 | S. cerevisiae deletion strains, locus YPR141C, strain kar3, stronger effect = lower value 0.98 | S. cerevisiae deletion strains, locus YPR163C, strain tif3, stronger effect = lower value 0.989 | S. cerevisiae deletion strains, locus YPR167C, strain met16, stronger effect = lower value 0.978 | S. cerevisiae deletion strains, strain wtn01, stronger effect = lower value 0.985 | S. cerevisiae strains, strain wild type, stronger effect = lower value 0.989
